TrxR1 substrate: is turned over as a substrate by rat TrxR1. AID 588456. Potency, µM (doses to about 114 µM). hit rate 0.01% among 390,000. purified TrxR1 substrate turnover, NADPH consumption readout; also: nearly all actives have a fitted effect of over 50% in size
Target sequence (O89049 whole entry, looked up): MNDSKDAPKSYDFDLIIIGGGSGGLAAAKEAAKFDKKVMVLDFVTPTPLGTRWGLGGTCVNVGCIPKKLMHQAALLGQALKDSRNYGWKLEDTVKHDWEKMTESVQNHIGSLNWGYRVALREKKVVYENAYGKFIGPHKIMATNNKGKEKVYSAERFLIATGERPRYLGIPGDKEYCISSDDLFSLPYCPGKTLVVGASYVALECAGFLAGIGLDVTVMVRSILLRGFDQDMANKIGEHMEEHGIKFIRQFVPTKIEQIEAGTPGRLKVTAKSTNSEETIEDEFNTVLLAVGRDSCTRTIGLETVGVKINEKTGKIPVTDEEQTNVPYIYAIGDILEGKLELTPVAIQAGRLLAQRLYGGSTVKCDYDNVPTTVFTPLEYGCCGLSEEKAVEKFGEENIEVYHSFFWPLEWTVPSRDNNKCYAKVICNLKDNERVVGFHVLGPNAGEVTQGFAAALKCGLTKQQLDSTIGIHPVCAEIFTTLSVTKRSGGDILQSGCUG
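Rat TrxR1, dispensed at 90 nM, was prereduced with 400 uM NADPH (final) for 5 min at ~22 deg C, then incubated with compound 15 min before 400 uM selenite. A first-read NADPH fluorescence drop versus no-compound background flagged substrates.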
TrxR1 inh: inhibitors of rat thioredoxin reductase 1; recombinant rTrxR1, NADPH fluorescence consumption, selenite substrate; Potency, µM (top dose mostly 114 µM), hits mostly inhibitors; O89049; AID 588453; hit rate 1% among 390,000; also: nearly all actives have a fitted effect of over 65% in size
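Rat TrxR1 (90 nM in the dispensed reagent) was pre-reduced with 400 uM NADPH for 5 min at room temperature, then incubated with compound for 15 min. After 400 uM selenite was added, NADPH fluorescence (Ex 340/Em 450 nm) was followed for 8 min.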
FBPA coupling cs: coupling enzyme interference in Giardia aldolase counter-screen | activity change, negative = inhibition, % at 58.2 µM, hits read low | hit rate 0.67% among 290,000 | coupling enzyme system counterscreen, AmpLite Red fluorescence; in the data active = activity change below about -30%
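Fluorescence at 525 nm excitation and 598 nm emission measured inhibition of the coupled detection system without aldolase. Compounds (at 57.5 uM final) were preincubated 10 min at room temperature with coupling enzyme reagent before a 20 min substrate/AmpLite Red step.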
GALK inhibitor: blocks human galactokinase activity; P51570; Purified GALK, Kinase-Glo residual ATP luminescence; Potency, µM (top dose mostly 57.5 µM), most hits filed as inhibitors; hit rate 0.007% among 270,000
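Compounds were pin-transferred into ATP buffer (35 uM final), then GALK plus galactose (5 nM, 100 uM final) was added. After 1 h at room temperature, Kinase-Glo Plus was added and luminescence read after 10 min.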
RORgamma inh: ROR gamma (mouse) transcription inhibition; Potency, µM (highest dose often 53.6 µM), usual class: inhibitors; AID 2551; hit rate 5.4% among 310,000; Drosophila S2 Gal4-RORgamma UAS-luciferase reporter, 20 h; P51450; also: nearly all actives have a fitted effect of over 60% in size
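Luciferase reporter read in Schneider cells carrying Gal4-RORγ (mouse) and UAS-Photinus luciferase; cells given compound 1 h before 700 uM copper sulfate induction, then incubated 20 h at ambient temperature.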
VP16 counter: Gal4-VP16 reporter inhibition counter-screen | hit rate 3.5% among 310,000 | Drosophila S2 Gal4-VP16 UAS-luciferase, luminescence, 20 h | Potency, µM (titrated, usually from 53.6 µM), usual class: inhibitors;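 also: Gal4-VP16 expression switched on by copper sulfate through the metallothionein promoter; nearly all actives have a fitted effect of over 50% in size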
Numbers stand for hits; - = inactive; ? = inconclusive; . = not tested or not shown; [ ] = another dose, or the depositor's remark. A selection: hits, their analogues and other compounds. The true share with any hit is near 5.9%. Unless noted, calls follow the shape of the dose curve; as a rule, active = well fitted curve in the direction sought with a large enough effect; inconclusive = small, poorly fitted or top-dose-only effect, or another doubt; inactive = no such curve, though single readings can be large; an effect the other way counts as inactive or inconclusive.

SMILES	TrxR1 substrate	TrxR1 inh	FBPA coupling cs	GALK inhibitor	RORgamma inh	VP16 counter
O=C(/C=C/c1ccnc2ccccc12)c1cccs1	-	?	-	-	?	14µM
CCOC(=O)/C=C/C(=O)OCC(=O)Nc1c(Cl)cccc1Cl	-	50µM	-	-	-	-
COc1cc(C2NCCC(=O)C2(C)C)cc(OC)c1OC (stereo not drawn)	-	-	-	-	-	-
Cc1nn(CCCC(=O)Nc2cc(C(F)(F)F)ccc2Cl)c(=O)c2c1sc1ccccc12	-	-	.	.	.	.
COc1ccc(CNC(=O)CCN2C(=O)c3ccccc3C2=O)cc1OC	-	-	-	-	-	-
COc1ccc(CCNC(=O)CNCC(c2ccccc2)N(C)C)cc1OC (stereo not drawn)	-	-	-	-	-	-
CCCN1CCc2c(sc(NC(=O)CCS(=O)(=O)c3ccccc3)c2C(=O)OC)C1	-	50µM	.	-	-	-
CC1CCCCC12NC(=O)N(CC(=O)N1CCN(S(=O)(=O)c3cccs3)CC1)C2=O (stereo not drawn)	-	-	.	.	.	.
Cc1ccc2[nH]c3c(=S)nc[nH]c3c2c1	-	?	-	-	13µM	?
NC(=O)COC(=O)c1ccc(Cl)c(S(=O)(=O)N2CCN(c3ccc(F)cc3)CC2)c1	-[0.0914 µM]	-	-	-	?	?
CC1(C(=O)Nc2ncc(Cc3ccc(Br)cc3)s2)Cc2ccccc2C(=O)O1 (stereo not drawn)	-	-	.	.	.	.
COc1cccc(/C=N/NC(=O)c2cc3c(OC)cccc3[nH]2)c1O	-	-	-	-	0.79µM	2.2µM
Cc1cc(C)cc(NC(=S)N2CC(C)OC(C)C2)c1 (stereo not drawn)	-	-	.	-	15.8µM	?
COCCNC(=S)N/N=C(\C)c1ccccc1F	-	-	-	-	3.5µM	20µM
Cc1cccnc1CN1CCN(C(=O)c2cc(COc3ccc4ncccc4c3)on2)CC1	-	-	-	-	?	?
CCOc1ccc(-c2nnc(SCC(=O)Nc3ccc4c(c3)c3ccccc3n4CC)n2N)cc1	-	-	-	-	?	22µM
Cc1cccc2sc(NC(=O)CNS(=O)(=O)c3ccc(Br)s3)nc12	-	-	-	-	11.2µM	-
CCC1(COC(NC(=O)c2cccnc2)(C(F)(F)F)C(F)(F)F)COC1	-	-	-	-	-	-
Cc1ccsc1C(=O)NNC(=O)c1csc(N2CCOCC2)n1	-	-	.	.	.	.
O=S1(=O)CCO[C@H]2Cc3ccccc3[C@H]2N1Cc1ccc(Cl)cc1	-	-	-	.	-	-
COc1ccccc1OCCn1c(=S)[nH]c2ccccc21	-	-	-	-	10µM	10µM
Cc1ccc(N2C(=O)c3ccc(C(=O)N4CCN(c5cccc(C)c5C)CC4)cc3C2=O)cc1	-	-	-	-	?	20µM
CC1(C)CC(=O)C([N+](=O)[O-])=C(NCCCC(=O)O)C1	-	-	-	-	-	-
CCC(Sc1nnc2c(n1)[nH]c1ccccc12)C(=O)Nc1nnc(C(C)C)s1 (stereo not drawn)	-	-	.	.	.	.
CCOC(=O)c1c(-c2ccccc2)csc1NC(=O)CSc1nnc(C)s1	-	-	-	.	?	?
SMILES	TrxR1 substrate	TrxR1 inh	FBPA coupling cs	GALK inhibitor	RORgamma inh	VP16 counter
O=C(N/N=C/c1ccc[nH]1)c1ccc([N+](=O)[O-])cc1	-	-	-	-	4µM	5.6µM
Cc1ccc(NC(=S)Nc2cccc3cnccc23)cc1	-	?	-38	-	?	?
O=C(CN1CCCCCCC1)N/N=C/c1ccc([N+](=O)[O-])o1	-	?	-	-	?	?
Cn1c(=O)c2c(nc(SCCN3CCOCC3)n2Cc2ccc(F)cc2)n(C)c1=O	-	-	-	-	-	-
Cc1cccc(C(=O)N/N=C/c2ccc[nH]2)c1	-	-	-	-	7.9µM	13µM
CC(=O)c1ccc(OCCCC(=O)N2CCN(S(=O)(=O)c3ccc(C(C)C)cc3)CC2)cc1	-	-	.	.	.	.
Cc1ccc(NC(=S)NNC(=O)c2c([N+](=O)[O-])c(C)nn2C)cc1	-	-	-	-	12.6µM	-
CCOC(=O)c1sc2nc(C)[nH]c(=S)c2c1C	-	-	-	-	0.56µM	0.79µM
CC(=O)N/N=C/C1=CCC2CC1C2(C)C (stereo not drawn)	-	-	-	-	-	-
COc1ccc(C)cc1-n1nnnc1SCC1CCCCO1 (stereo not drawn)	-	-	-	-	-	-
CCSc1nnc(NC(=O)C(CC)(C(F)(F)F)C(F)(F)F)s1	-	-	-	-	10µM	15.8µM
COc1ccc(CN(CCN(C)C)Cc2ccccc2)c(OC)c1	-	?	-	-	-[10 µM]	-
Cc1cc2oc(C(=O)Nc3nonc3C)c(C)c2cc1Cl	-	?	.	-	-	-
N#C/C(=N\Nc1ccc(Cl)cc1)C(N)=S	-	?	-	.	4.5µM	6.3µM
Oc1ccc(/C=N/NC(=S)Nc2cccnc2)cc1O	-	-	-	-	8.9µM	?
O=C1c2ccccc2C(=O)c2c1ccc1c(=O)n(C3CCCCC3)[nH]c21	-	-	-	-	7.9µM	-
CCN1CCN(Cc2c(O)ccc3oc(C)c(C(=O)Nc4ccc(OC)c(Cl)c4)c23)CC1	-	-	.	.	.	.
C/C(=N/NC(=O)c1ccc2c(c1)OCO2)c1ccc(NC(=O)c2ccc(F)cc2)cc1	-	-	.	-	-	-
Cc1ccc(C2=NNC(C(O)C(O)C(O)C(O)CO)S2)cc1 (stereo not drawn)	-	-	-	-	?	-
CC1CC2=C(NC(=S)NC2c2cccc(F)c2)/C(=C/c2cccc(F)c2)C1 (stereo not drawn)	-	-	-	-	1µM	4.5µM
CC(Sc1nnc(C2CC2)n1C1CC1)C(=O)Nc1ccccc1C#N (stereo not drawn)	-	-	.	.	.	.
CCn1c(SCC(=O)N/N=C/C=C/c2ccco2)nnc1-c1ccc(OC)cc1	-	-	-39	-	-	-
CCNC(=O)NC(=O)COC(=O)c1ccccc1SCC(=O)NC(=O)NCC	-	35µM	-	-	-	-
CCOc1ccc(C(C)=O)cc1Cc1c(O)nc(N)[nH]c1=O	.	.	-	-	-[10 µM]	-
Cc1ccc2cccc(NC(=O)c3ccc(Br)o3)c2n1	-	-	-	-	-	-
N#CC(C#N)=NNc1ccc(S(=O)(=O)N2CCCCC2)cc1	-	32µM	-	-	?	22µM
Cc1c(-c2n[nH]c(=S)n2-c2ccc(C(F)(F)F)cc2)nnn1-c1ccccc1	-	?	-	-	5.6µM	?
CCOC(=O)c1sc(NC(=O)CSc2nc(C)cc(C)n2)c(C#N)c1C	-	-	.	-	-	-
S=C(NC1CC1)NC1CCCc2ccccc21 (stereo not drawn)	-	-	-	-	2.2µM	?

Screening results as filed in PubChem BioAssay.
